The list is not random: actives were taken first. Their share in the collection is about 4.4%.
TIM10 inh: growth inhibitors of isogenic TIM10 control yeast, primary screen, counter-screen for tim10-1 yeast inhibitor project, luminescence, uHTS. actives 1.4% (n = 330,000). S. cerevisiae TIM10 strain growth, BacTiter-Glo luminescence, 24 h. inhibition, % at 10 µM;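 active = inhibition of 40% or more at the single tested concentration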;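 also: wild-type TIM10 isogenic control strain grown at permissive 25 °C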
tim10-1 inh: growth inhibitors of tim10-1 mutant yeast, primary screen, luminescence, uHTS. S. cerevisiae tim10-1 ts strain growth, BacTiter-Glo, 24 h. inhibition, % at 20 µM. actives 2.2% (n = 330,000). AID 463190, 2010;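 active = inhibition of at least 40%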;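 also: mutant grown at 25 °C; 0% = DMSO wells with yeast and 100% = wells holding no yeast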
PfHsp90 yeast 2: growth inhibition of PfHsp90-expressing yeast, primary screen, antimalarial PfHsp90 inhibitor project, S. cerevisiae, BacTiter-Glo luminescence, single point, set 2 | BacTiter-Glo ATP, 48 h; yeast lacking PDR1 and PDR3 efflux regulators | inhibition, % at 9.4 µM | actives 0.32% (n = 310,000) | AID 504621, 2011;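 active = every replicate shows inhibition above about 80%, whatever the replicate mean, limit read from the data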;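 also: 0% = DMSO neutral controls and 100% = 20 µM radicicol positive controls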
tim23-1 inh: growth inhibitors of tim23-1 mutant yeast, primary screen, luminescence, uHTS. S. cerevisiae tim23-1 growth, BacTiter-Glo luminescence, 24 h. inhibition, % at 20 µM. actives 1.3% (n = 330,000);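 active = growth inhibition of the mutant yeast at or above 50%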;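 also: temperature-sensitive mutant grown at 25 °C; plate controls were DMSO-treated mutant yeast for no effect and medium wells lacking yeast for full effect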
SUMO Mot1 rescue: yeast Mot1-301 growth rescue at high temperature, primary screen, SUMOylation pathway inhibitor project, S. cerevisiae, ATP luminescence, 38.5C; S. cerevisiae Mot1-301 growth rescue; percent above DMSO median, 100 means doubled; growth rescue, % at 18.8 µM; actives 1% (n = 320,000); AID 2716, 2010;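 active = every valid replicate shows activation above 250% relative to neutral control wells; inactive = the rest, any valid replicate at or below 250%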;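 also: OY570 slx delta 5 strain wells were the positive control but not used for scaling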
An asterisk follows results filed as active; · = not tested or not shown.

SMILES	TIM10 inh	tim10-1 inh	PfHsp90 yeast 2	tim23-1 inh	SUMO Mot1 rescue
O=C(Nc1nc(-c2ccccn2)cs1)C1COc2ccccc2O1 (centres undefined)	-1	24	103*	43	-7
CC(C)CCOc1ccc(Cl)cc1CN1CCOCC1	-47	-20	2	15	313*
CC(C)CN(C(=O)C(C)N1C(=O)c2ccccc2C1=O)c1c(N)n(Cc2ccccc2)c(=O)[nH]c1=O (centres undefined)	16	7	17	11	5
CSc1ccc(C2N=C(c3ccccc3)NO2)cc1 (centres undefined)	26	-8	18	21	4
Cc1ccccc1-n1nc2c(c1NC(=O)C1CCCC1)CS(=O)(=O)C2	-8	0	12	-13	3
O=C(c1ccccc1)c1ccccc1N1C(=O)C=CC1=O	15	11	107*	10	96
BrC(/C=C\c1ccccc1)=N/Nc1nc(N2CCOCC2)nc(N2CCOCC2)n1	31	34	5	35	320*
CC(C)(C)c1nnc(N/N=C/c2cc(Br)ccc2O)n(N)c1=O	·	·	105*	·	45
CC(Oc1ccc(Cl)cc1)C(=O)NCCN1C(=O)S/C(=C\c2cccnc2)C1=O (centres undefined)	40	39	-18	48	·
COc1cc(CCC(=O)NNC(=O)c2cccc(Cl)c2)cc(OC)c1OC	1	12	20	-4	-7
COc1ccc(Cl)cc1NC(=O)CN1CCN(S(=O)(=O)N2CCOCC2)CC1	20	9	-5	11	291*
O=C(Nc1ccccc1-c1ccccc1)NC1CC2CCCC(C1)N2CCc1ccccc1 (centres undefined)	17	8	5	7	-16
CCCNC(=O)CCc1cc(C(C)(C)C)c(O)c(C(C)(C)C)c1	7	19	5	13	0
O=C(N/N=C/c1cc(Cl)c(O)c(Cl)c1)c1cc2c(ccc3ccccc32)o1	-14	33	95*	47	32
Cc1nn(-c2ccc(N3CCCCC3)nn2)c(C)c1CCC(=O)Nc1cc(F)ccc1F	20	10	-30	28	151
COc1ccc(CN(C)C(=O)C23CC4CC(CC(C4)C2)C3)c(OC)c1	14	35	14	28	328*
CC1Cn2c(nc3sc4c(c3c2=O)CC(C)(C)OC4)N1CCO (centres undefined)	-2	5	1	-18	-9
O=C(COc1ccc(S(=O)(=O)N2CCOCC2)cc1Cl)NC1CCCCC1	22	25	13	16	338*
O=C(Nc1ccccc1C(=O)OCC(=O)N1CCc2ccccc2C1)c1ccco1	4	30	-20	34	356*
CCCOC(=O)c1ccc(Oc2cn[nH]c2-c2ccc(OC)cc2O)cc1	32	-4	106*	-2	-9
CC(C)C(NC(=O)/C=C/c1ccc(F)cc1)C(C)C	15	10	1	15	288*
Cc1ccccc1OCC(=O)NC(=S)Nc1ccc(Br)c(C)n1	10	7	-5	27	-2
CCCCCCCCCCCCCCCC[n+]1ccccc1	·	·	114*	·	·
COc1ccccc1-c1nnc(SCC(=O)Nc2ccc(N3CCOCC3)cc2)n1C	-5	7	7	11	9
Nc1ccccc1C#CC(=O)c1ccccc1	24	-23	114*	-62	131
SMILES	TIM10 inh	tim10-1 inh	PfHsp90 yeast 2	tim23-1 inh	SUMO Mot1 rescue
O=C(CCS(=O)(=O)c1ccc(Cl)cc1)N1CCCc2ccccc21	-8	27	3	34	-9
COc1ccc(/C=C/c2nc3ccccc3n2Cc2ccccc2OC)cc1	22	32	19	27	323*
COc1ccc(CNC(=O)c2cccs2)cc1	-2	-3	-11	1	334*
Cc1cccc(NC(=O)C2CCN(S(=O)(=O)c3cccc4nonc34)CC2)c1	-38	-25	-26	-2	-3
COC(=O)Nc1ccc(S(=O)(=O)N2CCC(C(=O)NC3CCCCC3)CC2)cc1	-18	-7	-16	-5	308*
CCCCOc1ccc(N2CC(C(=O)NCCc3ccc(OC)c(OC)c3)CC2=O)cc1 (centres undefined)	3	18	-27	16	909*
CS(=O)(=O)c1ccc(S(=O)CC(=O)OCc2ccccc2)c([N+](=O)[O-])c1 (centres undefined)	·	·	-18	·	·
O=C(CCNS(=O)(=O)c1ccc(Cl)cc1)N1CCN(c2ccccn2)CC1	-23	9	-25	7	269*
CC(C)(C)C(=O)NCC12C=CC(O1)C1C(=O)N(c3ccccc3)C(=O)C12 (centres undefined)	7	10	104*	-3	13
Cc1c(C(=O)N2CCN(S(=O)(=O)c3ccc(F)cc3)CC2)oc2ccccc12	9	37	-6	43	-9
Cc1nnsc1S(=O)(=O)c1ccccc1	-5	6	14	-10	3
COc1cccc(CN(C)C(=O)[C@@H](NC(=O)c2ccc(C)cc2)C(C)C)c1	14	7	-2	26	83
COCCNC(=O)C(c1cccs1)N(Cc1ccccc1)C(=O)Cn1nnc2ccccc21 (centres undefined)	8	8	-15	10	284*
C(=NN=C1c2ccccc2-c2ccccc21)c1c[nH]c2ccccc12	·	·	131*	·	·
CCOc1ccc2nc(N3CCC(C(=O)NC4CCCCC4)CC3)sc2c1	11	38	8	21	344*
CCN(CC)N=Nc1[nH]nc2nc(C)cc(C)c12	24	29	110*	-2	·
O=C(Nc1ccc2oc(-c3ccncc3)nc2c1)c1ccccc1F	36	16	10	-4	1
Cc1cc(C)c2c(N=NN3CCCCC3)[nH]nc2n1	23	36	110*	43	-8
Nc1cc(=O)[nH]c(SCc2cccc3ccccc23)n1	11	-8	-25	29	-2
NS(=O)(=O)c1ccc(CCNC(=O)c2cnc(Cl)c(Cl)c2)cc1	10	4	-3	0	-20
O=C(O)CSc1nnc(-c2ccc(Cl)cc2Cl)n1-c1ccc(Br)cc1	2	4	6	-3	0
CCCCNC(=O)C(C#N)c1nc2ccccc2nc1N1CCN(Cc2ccc3c(c2)OCO3)CC1 (centres undefined)	·	·	8	·	·
CNC(=O)[C@@]1(C)C=C[C@@H](Cc2ccccc2)N1C(=O)OC	-2	-8	-16	4	271*
Cc1ccc(-n2nnnc2C(Cl)c2nnnn2-c2ccc(C)cc2)cc1	·	·	110*	·	·
O=C(NC1Cc2ccccc2C1)c1cc(COc2ccc(F)cc2Cl)on1	1	17	-4	6	17
